Laboratory results as given in PubChem BioAssay (NCI).
Compounds without any hit were thinned out: in the full panel of roughly 83,000, 20% have a hit.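 Cell lines were cultured in 96-well plates, exposed to a single compound concentration, and assessed for percent growth 48 hours later.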 Active and inactive are the calls of the source. The calls were made as follows: active = growth percent below 10; inactive = the rest.

Columns and labels:
Assay in all cases: NCI-60 one-dose screen, 48 h (100 = growth as untreated, 0 = no growth, -100 = all killed)
Details in all cases: 10 µM unless noted
[1] = tested on: NCI-H23 lung
[2] = tested on: NCI-H226 lung
[3] = tested on: NCI-H322M lung
[4] = tested on: HOP-62 NSCLC
[5] = tested on: NCI-H460 lung
[6] = tested on: HOP-92 NSCLC
[7] = tested on: NCI-H522 lung
[8] = tested on: A549/ATCC NSCLC
[9] = tested on: 786-0 renal
[10] = tested on: COLO 205 colon

Measured: growth

NNc1nnc2nc(Nc3ccccc3)nc(Nc3ccc(S(N)(=O)=O)cc3)n12
inactive: [1] 102% | [2] 105% | [3] 102% | [4] 111% | [5] 101% | [6] 119% | [7] 101% | [8] 105% | [9] 110% | [10] 105%

Cc1ccccc1NC(=O)Nc1nc2ccc([N+](=O)[O-])cc2s1
inactive: [2] 15.4% | [9] 13.1% | [10] 10.9%
active: [1] 5.79% | [3] 9.34% | [4] 2.78% | [5] 5.87% | [6] -24.6% | [7] -10.9% | [8] 9.2%

O=C(CSc1cc[n+](CCCCO)c2ccccc12)n1ccc2ccccc21
inactive: [1] 95.8% | [2] 89.6% | [3] 96.8% | [4] 91.8% | [5] 99.2% | [6] 103% | [7] 99.4% | [8] 103% | [9] 108% | [10] 106%

C#Cc1cc(C(=O)Nc2ccc(CNCCN3CCOCC3)c(C(F)(F)F)c2)ccc1C
inactive: [1] 92.2% | [2] 95.4% | [3] 98.3% | [4] 102% | [5] 101% | [6] 68.7% | [7] 89.6% | [8] 87.7% | [9] 80.7% | [10] 105%

N#Cc1c(-c2cccs2)cc(-c2cnccn2)nc1SCC(=O)N/N=C/c1cccs1
inactive: [1] 56.6% | [2] 68.9% | [3] 73.1% | [4] 38.8% | [5] 20.8% | [6] 30.1% | [7] 73.1% | [8] 19.4% | [9] 16.6% | [10] 53.5%

O=C(CSc1nc2ccccc2c(=O)n1-c1ccccc1)N/N=C/c1ccc(Oc2ccc(Cl)cc2)cc1
inactive: [1] 39.1% | [2] 72.1% | [3] 84.5% | [4] 59.1% | [5] 32.1% | [6] 66.7% | [7] 49.6% | [8] 41.7% | [9] 53.2% | [10] 49.2%

O=C(CSc1nnc(-c2ccc(Cl)cc2)n1-c1ccccc1)Nc1ccccc1Cl
inactive: [1] 48.5% | [2] 48.7% | [3] 66.2% | [4] 115% | [5] 54.5% | [6] 101% | [7] 76.2% | [8] 30.4% | [9] 42.1% | [10] 88.7%

COc1ccc(-c2cc(-c3ccc(N4CCOCC4)cc3)n3c(n2)nc2ccccc23)cc1OC
active: [6] -4.32%
inactive: [1] 98% | [2] 85.7% | [3] 94.6% | [4] 94.8% | [5] 86.3% | [7] 87.7% | [8] 82.5% | [9] 84.7% | [10] 108%

Cn1cc(C2=C(c3coc4cc(Br)ccc34)C(=O)NC2=O)c2ccccc21
inactive: [1] 86.8% | [2] 74.8% | [3] 82.2% | [4] 71% | [5] 98.6% | [6] 93.4% | [7] 72% | [8] 71.6% | [9] 83.7% | [10] 71.3%

CC(=O)Nc1ccccc1-c1nc2ccccc2s1
inactive: [1] 91.8% | [2] 98.9% | [3] 101% | [4] 101% | [5] 101% | [6] 96.6% | [7] 95.7% | [8] 106% | [9] 104% | [10] 113%

Cc1c(C(=O)/C=C/c2ccc(Cl)cc2)nnn1-c1ccc2oc(=O)ccc2c1
inactive: [1] 92.9% | [2] 85.4% | [3] 98.5% | [4] 107% | [5] 102% | [6] 79.4% | [7] 88.8% | [8] 103% | [9] 101% | [10] 108%

O=C1/C(=C/c2cc(F)cc(F)c2)Cc2cc3c(cc21)OCO3
active: [7] 1.49% | [10] -15.2%
inactive: [1] 62.3% | [2] 52.2% | [3] 41.5% | [4] 58% | [5] 30.3% | [6] 63.4% | [8] 59.8% | [9] 61%

CN1CCN(c2ccc(C(=O)/C=C/c3cc(F)cc(C(F)(F)F)c3)cc2)CC1
inactive: [1] 72% | [2] 61.8% | [3] 78.9% | [4] 93.1% | [5] 80.2% | [6] 40.6% | [7] 83.4% | [8] 66.2% | [9] 89.7% | [10] 100%

CCS(=O)(=O)Nc1ccc(C(=O)CC2(O)C(=O)Nc3ccccc32)cc1 (stereo not given)
inactive: [1] 92.5% | [2] 91.5% | [3] 98.4% | [4] 94.6% | [5] 105% | [6] 38.2% | [7] 105% | [8] 107% | [9] 108% | [10] 93.8%

COc1ccc(Cn2cc(C#N)c(N)c2C(C)=O)cc1
inactive: [1] 101% | [2] 101% | [3] 98.8% | [4] 104% | [5] 104% | [6] 87.5% | [7] 102% | [8] 110% | [9] 111% | [10] 111%
